Results published in PubChem BioAssay AID651551 (Sanford-Burnham Center for Chemical Genomics, 2012).

Molecular target: PEG-3 (UniProt Q6IN02)
Assay: GAPDH versus PEG-3 reporter suppression – cell-based, luminescence, counter-screen for PEG-3 promoter inhibitor project, SAR follow-up (AID 651551)
Conditions: HeLa PEG-Prom / GAPDH luciferase reporter, 6 or 24 h, run 3, 24 h; at 99 µM (top of the series)

`CCn1cc(C(=O)NCc2ccco2)c(=O)c2cc(S(=O)(=O)N3CCCC3)ccc21` was tested, and the inhibition % (higher = more inhibition) was 46.7%.

`COc1ccc(-n2nc(C(=O)NCC(=O)Nc3cc(OC)c(OC)c(OC)c3)c3ccccc3c2=O)cc1OC` showed an inhibition % (higher = more inhibition) of 34.1%.

Work on `Cc1cc(NC(=O)c2ccccc2)n(-c2nc3ccccc3[nH]2)n1` yielded an inhibition % (higher = more inhibition) of 79.1%.

`COc1ccc(Cl)cc1Nc1nc(-c2sc(NC(=O)c3ccccc3)nc2C)cs1` showed an inhibition % (higher = more inhibition) of 60.5%.

Compound `CCCn1nc(C(=O)Nc2nc(-c3ccncc3)cs2)c2ccccc2c1=O` has an inhibition % (higher = more inhibition) of 44.6%.

`CCCn1nc(C(=O)Nc2nc(-c3ccccn3)cs2)c2ccccc2c1=O` gave an inhibition % (higher = more inhibition) of 40.8%.

For `O=C(Nc1nc(-c2ccccc2)cs1)c1nn(-c2ccccc2)c(=O)c2ccccc12`, the inhibition % (higher = more inhibition) was 11.5%.

With `Cc1ccc(Cl)cc1Nc1nc(-c2sc(NC(=O)c3ccco3)nc2C)cs1` the inhibition % (higher = more inhibition) was -26.2%.

With `COc1ccc(-n2nc(C(=O)NCC(=O)Nc3ccc(OC)c(OC)c3)c3ccccc3c2=O)cc1` the inhibition % (higher = more inhibition) was 34.1%.

`COc1ccccc1Nc1nc(-c2sc(NC(=O)c3ccco3)nc2C)cs1` gave an inhibition % (higher = more inhibition) of 21.6%.

`CCn1nc(C(=O)Nc2nc(-c3ccccn3)cs2)c2ccccc2c1=O` gave an inhibition % (higher = more inhibition) of 39.1%.

Compound `CCCn1nc(C(=O)Nc2nc3ccccc3s2)c2ccccc2c1=O` has an inhibition % (higher = more inhibition) of 16.5%.

Work on `Cc1nc(NC(=O)c2ccccc2)sc1-c1csc(Nc2ccccc2Cl)n1` yielded an inhibition % (higher = more inhibition) of -104%.

Work on `Cc1cc(NC(=O)c2cccc(C)c2C)n(-c2nc3ccccc3[nH]2)n1` yielded an inhibition % (higher = more inhibition) of 3.97%.

With `Cc1cc(NC(=O)c2ccccc2)n(-c2nc3ccccc3n2C)n1` the inhibition % (higher = more inhibition) was 3.97%.

Compound `Cc1cc(NC(=O)c2ccccc2C)n(-c2nc3ccccc3[nH]2)n1` has an inhibition % (higher = more inhibition) of 38%.

`COCCCNC(=O)c1ccc(Cn2c(=O)c3ccccc3n(Cc3ccccc3C#N)c2=O)cc1` showed an inhibition % (higher = more inhibition) of 73.4%.
